Laboratory results: PubChem BioAssay (NCATS)
Results filed as inconclusive are left out. Active and inactive are the calls of the source. Calls come from the whole dose curve; as a rule, active = well fitted inhibition curve with a large enough effect; inconclusive = small, poorly fitted or top-dose-only effect; inactive = flat fitted curve, though single readings scatter. Where a SMILES comes first, the peptide text is derived from it. The star is where a group is joined. AFC = O=c1cc(C(F)(F)F)c2ccc(N*)cc2o1

Assays:
CRL-7250 = normal cell line; assay: Cytotoxic Profiling of Annotated Libraries Using Quantitative High-Throughput Screening (AID 1296008); conditions: Five cell lines viability, CellTiter-Glo ATP luminescence, 48-72 h; max response: stronger effect = lower value; for max response: % is set by controls: 0 for no effect and ±100 for the full control effect
Procedure, shortened: (§1)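 Cells exposed to compounds for 48 or 72 hr at 37 degrees Celsius. Viability read as ATP-coupled luminescence with CellTiter-Glo after 10 min at room temperature.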

HEK293 = assay: as above; conditions: Five cell lines viability, CellTiter-Glo ATP luminescence, 48-72 h; max response: stronger effect = lower value
Procedure, shortened: as §1

HaCat = assay: as above; conditions: Five cell lines viability, CellTiter-Glo ATP luminescence, 48-72 h; max response: stronger effect = lower value
Procedure, shortened: as §1

KB-3-1 = assay: as above; conditions: Five cell lines viability, CellTiter-Glo ATP luminescence, 48-72 h; max response: stronger effect = lower value
Procedure, shortened: as §1

NIH3T3 = assay: as above; conditions: Five cell lines viability, CellTiter-Glo ATP luminescence, 48-72 h; max response: stronger effect = lower value
Procedure, shortened: as §1

HEK293T = assay: qHTS assay to identify novel small-molecules to repurpose for Merkel cell carcinoma treatment (AID 1296009); conditions: MCC and control cell lines, CellTiter-Glo viability, 72 h; series mostly up to 44.8 µM
Procedure, shortened: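 Cells were treated for 72 hr at 37 degree celsius with compounds in 8- or 11-point dose response. Viability was read by CellTiter-Glo luminescence, normalized to no-cell (cytotoxicity) and DMSO controls.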
Note: nearly all actives have a fitted effect of over 60% in size.

COCC(=O)N1CCc2cc(-c3csc(NC(=O)c4cc(OC)cc(OC)c4)n3)ccc21
inactive: outcome (CRL-7250) | outcome (HEK293) | max response (HaCat) -4% | outcome (KB-3-1) | outcome (NIH3T3) | Potency (HEK293T)

CC1CCC23COC(=O)C2=CC(O)CC3C1(C)CCC1=CC(=O)OC1O (stereo not drawn)
inactive: outcome (CRL-7250) | outcome (HEK293) | max response (HaCat) -0.369% | outcome (KB-3-1) | outcome (NIH3T3) | Potency (HEK293T)

C=CC1C(O[C@@H]2O[C@H](CO)[C@@H](O)[C@H](O)[C@H]2O)OC=C(C(=O)OC)C1Cc1nccc2c1[nH]c1ccccc12 (stereo partly drawn)
inactive: max response (CRL-7250) 3.98% | outcome (HEK293) | max response (HaCat) 1.01% | max response (KB-3-1) 5.15% | outcome (NIH3T3) | Potency (HEK293T)

CC(=O)NC(C(=O)OC1CCC(C)(C)C2CC=C3C(=O)OCC3(O)C12C)C(C)C (stereo not drawn)
inactive: max response (CRL-7250) 3.06% | outcome (HEK293) | max response (HaCat) -11.8% | outcome (KB-3-1) | max response (NIH3T3) -6.26% | Potency (HEK293T)

C=C1CC2C3(C)C(O)CC(=O)C(C)(C)C3C(OC(C)=O)C(OC(C)=O)C2(C)C2C(=O)OC(C)(C(=O)OC)C(=O)C12C (stereo not drawn)
inactive: outcome (CRL-7250) | outcome (HEK293) | max response (HaCat) 3.78% | max response (KB-3-1) 5.29% | outcome (NIH3T3) | Potency (HEK293T)

O=C1NC(Cc2ccc(O)cc2)C(=O)N2CCCC12 (stereo not drawn)
inactive: max response (CRL-7250) -11.1% | outcome (HEK293) | max response (HaCat) -15.4% | max response (KB-3-1) 8.78% | max response (NIH3T3) -0.188% | Potency (HEK293T)

C=C(C)[C@@H]1CC[C@](C)(O)[C@@H](OC(=O)c2ccccc2)C1
inactive: outcome (CRL-7250) | outcome (HEK293) | max response (HaCat) -0.346% | max response (KB-3-1) 2.9% | outcome (NIH3T3) | Potency (HEK293T)

c1ccc(Cc2ncc3c(n2)CCNCC3)cc1
inactive: max response (CRL-7250) -2.57% | outcome (HEK293) | max response (HaCat) -4.11% | max response (KB-3-1) 0.381% | outcome (NIH3T3) | Potency (HEK293T)

CC(C)CC1(C(=O)OCc2ccc(O[C@@H]3O[C@H](CO)[C@@H](O)[C@H](O)[C@H]3O)cc2)CC(=O)OC(C(=O)O)CC(=O)OCC2OC(O1)C(OC(=O)/C=C/c1ccc(O)cc1)C(O)C2O (stereo partly drawn)
inactive: max response (CRL-7250) 2.72% | outcome (HEK293) | max response (HaCat) -1.08% | max response (KB-3-1) 8.15% | outcome (NIH3T3) | outcome (HEK293T) inactive [at 9.27 µM]

CC(=O)O[C@H]1CC[C@@]2(CI)C(=CC[C@@H]3[C@@H]2CC[C@]2(C)[C@@H]([C@H](C)CCCC(C)C)CC[C@@H]32)C1
inactive: max response (CRL-7250) -3.01% | outcome (HEK293) | max response (HaCat) 4.89% | outcome (KB-3-1) | outcome (NIH3T3) | outcome (HEK293T) inactive [at 9.27 µM]

COC1=CC(=O)O[C@@H](CCc2ccccc2)[C@@H]1O
inactive: max response (CRL-7250) -14.6% | outcome (HEK293) | max response (HaCat) -13% | max response (KB-3-1) 5.84% | max response (NIH3T3) 3.13% | Potency (HEK293T)

CC(=O)N[C@@H](CC(C)C)C(=O)N[C@@H](CCC(=O)O)C(=O)N[C@@H](CCC(=O)O)C(=O)N[C@@H](CC(=O)O)C(=O)Nc1ccc2c(C(F)(F)F)cc(=O)oc2c1 (Ac-LEED-{AFC})
inactive: max response (CRL-7250) -4.37% | outcome (HEK293) | max response (HaCat) -31% | max response (KB-3-1) 0.179% | max response (NIH3T3) 1.1% | Potency (HEK293T)

C[C@@H]1C(=O)O[C@H]2CC34[C@H]5C[C@@H](C(C)(C)C)C36[C@@H](OC(=O)[C@@H]6O)O[C@@]4(C(=O)O5)[C@]21O (stereo partly drawn)
inactive: max response (CRL-7250) 3.21% | outcome (HEK293) | max response (HaCat) -17.8% | max response (KB-3-1) -3.91% | max response (NIH3T3) 1.08% | Potency (HEK293T)

CC1(C)CC2C(C1)C1(C)CCC13OC3(CO)C2O (stereo not drawn)
inactive: max response (CRL-7250) -2.76% | outcome (HEK293) | max response (HaCat) -6.47% | outcome (KB-3-1) | max response (NIH3T3) 5% | Potency (HEK293T)

COc1ccc(C)c2sc(NC(=O)c3ccncc3)nc12
inactive: outcome (CRL-7250) | outcome (HEK293) | max response (HaCat) 4.45% | outcome (KB-3-1) | max response (NIH3T3) 2.46% | Potency (HEK293T)

COc1cc2c(cc1O)C1(OC)Cc3ccc4c(c3C1N(C)CC2)OCO4 (stereo not drawn)
inactive: max response (CRL-7250) -5.51% | outcome (HEK293) | max response (HaCat) -3.77% | max response (KB-3-1) 9.56% | max response (NIH3T3) 2.76% | Potency (HEK293T)

COc1cc(/C=C/C(=O)O[C@H]2[C@H](O)[C@@H](CO)O[C@@]2(CO)O[C@H]2O[C@H](COC(=O)c3ccc(O)cc3)[C@@H](O)[C@H](O)[C@H]2O)cc(OC)c1OC
inactive: outcome (CRL-7250) | outcome (HEK293) | max response (HaCat) 4.76% | max response (KB-3-1) 3.54% | outcome (NIH3T3) | Potency (HEK293T)

C=C1C2=CC(O)C(C)C1(C)CC/C(C)=C/CCC1(C)OC1C2=O (stereo not drawn)
inactive: max response (CRL-7250) -9.54% | outcome (HEK293) | max response (HaCat) 1.13% | outcome (KB-3-1) | outcome (NIH3T3) | Potency (HEK293T)
